In PubChem BioAssay (NCATS) one finds activity, negative = cell killing and Potency data, which are given here for eight compounds.

A short description of experiment [1]: Drug repurposing screens with cells derived from glioblastoma tumor samples (AID 1345199). Further: nearly all actives have a fitted effect of over 40% in size. As to conditions: GBM patient neurospheres viability, ATP luminescence, 48 h. In outline:
(§1)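 Four patient lines of CD133+ GBM neurospheres were screened at several concentrations; hits were retested in those lines plus three slower-growing GBM lines, using 48-hour treatment and ATP-based viability.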

A further experiment deals with astro (control astrocytes). The experiment is described as above. As to conditions: viability, ATP luminescence, 48 h; series mostly up to 45.9 µM. In outline:
as §1

[2] abbreviates: at 45.9 µM (top of the series), tumour line B.
The mark [3] stands for this setting: at 45.9 µM (top of the series), tumour line D.
Setting [4] is: at 46 µM (top of the series), tumour line A.
Where [5] appears, read: at 46.1 µM (top of the series), tumour line C.

Inconclusive results are not listed. Unmarked numbers belong to inactive results. Activity calls are given as the source filed them. The call rests on the fitted dose curve; in most records, active means well fitted inhibition curve with a large enough effect; inconclusive means small, poorly fitted or top-dose-only effect; inactive means flat fitted curve, though single readings scatter.
On the % scale 0 is the no-effect control and ±100 the full control effect; potency means the concentration at half of the fitted maximal effect.

As for `CCCCC[C@H](O)/C=C/[C@@H]1[C@H]2C/C(=C/CCCC(=O)O)O[C@H]2C[C@H]1O`, the activity, negative = cell killing was -2.96% in experiment [1] (setting [2]), 0.816% in experiment [1] (setting [3]), -14.4% in experiment [1] (setting [4]) and -18.7% in experiment [1] (setting [5]). Besides, the Potency result in the experiment on astro was “inactive”.
The matching figures for `CC(C)CCCC(C)NC(C)C` (stereo not given): -14.7%, -20.7%, -22.7%, -7.93% and “inactive”.
With `c1ccc(-n2cnnn2)cc1`, the activity, negative = cell killing in experiment [1] (setting [2]) was -15%; in experiment [1] (setting [3]), 5.06%; in experiment [1] (setting [4]), -23.5%; in experiment [1] (setting [5]), -0.778%. The Potency entry with astro was “inactive”.
With `O=C(O)[C@@H]1C[C@H](CP(=O)(O)O)CCN1`, the activity, negative = cell killing in experiment [1] (setting [2]) is -4.93%; in experiment [1] (setting [3]), -11.9%; in experiment [1] (setting [4]), -21.2%; in experiment [1] (setting [5]) it was -14%. Besides, the Potency entry in the experiment on astro is “inactive”.
For `CC(C)NCC(O)COc1ccccc1-n1cccc1` (stereo not given), the activity, negative = cell killing in experiment [1] (setting [2]) was -14.4%; in experiment [1] (setting [3]), -7.4%; in experiment [1] (setting [4]) it was 15.7%. In experiment [1] (tumour line C), the Potency is 25.9 µM (active). In addition, in the experiment on astro, the Potency result was “inactive”.
Take `CN[C@@H]1[C@H](O[C@H]2[C@H](O[C@H]3[C@H](O)[C@@H](O)[C@H](N=C(N)N)[C@@H](O)[C@@H]3N=C(N)N)O[C@@H](C)[C@]2(O)CO)O[C@@H](CO)[C@H](O)[C@H]1O`: the activity, negative = cell killing was -12.7% in experiment [1] (setting [2]), -12.4% in experiment [1] (setting [3]), -5.62% in experiment [1] (setting [4]) and -12.6% in experiment [1] (setting [5]). The Potency entry in the experiment on astro was “inactive”.
`CCC(O)c1ccccc1` (stereo not given): the activity, negative = cell killing in experiment [1] (setting [2]) is -1.17%; in experiment [1] (setting [3]), 0.662%; in experiment [1] (setting [4]), -1.63%; in experiment [1] (setting [5]) it was 4.78%. Also, the Potency result in the experiment with astro is “inactive”.
Regarding `Cc1ncc(C[n+]2csc(CCO)c2C)c(N)n1`, the activity, negative = cell killing in experiment [1] (at 20 µM (top of the series), tumour line C) was -11.7%; in experiment [1] (at 21.2 µM (top of the series), tumour line B) it was -7.55%; in experiment [1] (at 21.2 µM (top of the series), tumour line D), 3.61%; in experiment [1] (at 21.3 µM (top of the series), tumour line A) it was -16.2%. For the same compound, in the experiment with astro, the Potency entry was “inactive”.
